Source: PubChem BioAssay (National Center for Advancing Translational Sciences (NCATS))
AmpC detergent: AmpC beta-lactamase inhibition with detergent present. P00811. 370,000 compounds, 0.041% hits. AmpC hydrolysis of nitrocefin, absorbance 480 nm, 0.01% Triton. Potency, µM (series often up to 114 µM), without a hit: top-dose activity change, negative = inhibition, hits mostly inhibitors;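 further: potency means the concentration at half of the fitted maximal effect; 0% = no-compound wells and -100% = no-enzyme wells; nearly all actives have a fitted effect of over 25% in size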
Target sequence (P00811 whole entry, looked up): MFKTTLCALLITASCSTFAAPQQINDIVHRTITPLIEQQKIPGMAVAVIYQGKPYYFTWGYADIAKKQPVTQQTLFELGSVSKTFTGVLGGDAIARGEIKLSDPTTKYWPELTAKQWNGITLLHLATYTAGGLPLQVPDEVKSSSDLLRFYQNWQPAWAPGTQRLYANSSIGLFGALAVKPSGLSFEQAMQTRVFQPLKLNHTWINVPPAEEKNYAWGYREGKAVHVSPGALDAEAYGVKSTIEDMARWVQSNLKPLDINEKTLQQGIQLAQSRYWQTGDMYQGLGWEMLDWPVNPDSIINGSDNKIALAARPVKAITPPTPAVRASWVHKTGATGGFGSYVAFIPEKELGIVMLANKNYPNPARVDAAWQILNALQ
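AmpC (5.3 nM in the dispensed reagent) in 20 mM phosphate pH 7.0 with 0.01% (detergent screen) or 0.0001% Triton X-100 was preincubated with compounds for 15 min at room temperature. Nitrocefin was then added from an 800 uM solution, and hydrolysis was followed at 480 nm.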
NS1 function inh: influenza NS1 inhibition; Potency, µM (top dose mostly 46.1 µM), for the others: at the top dose activity, positive = more growth; 270,000 compounds, 0.4% hits; AID 2326; calls by dose curve; further: potency means the concentration at half of the fitted maximal effect; actives are rising curves; nearly all actives have a fitted effect of over 50% in size
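S. cerevisiae expressing influenza A NS1, grown in glucose, washed, then diluted 1:100 into pH 6.0 -URA galactose medium with 23 nl compound. Growth recovery read as OD600; NS1-free strain serves as control.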
Shiga inhibitor: blocks Shiga toxin action in Vero cells | Vero cells, Shiga toxin protein synthesis inhibition reporter | inhibition, % at 38.7 µM | 290,000 compounds, 9.2% hits | AID 2315; in the data active means inhibition mostly above about 28%, no sharp cut-off; inactive means mostly below about 43%; further: 0% is about no effect
AmpC no deterg: blocks E. coli AmpC beta-lactamase in detergent-free assay; P00811; AmpC nitrocefin hydrolysis, absorbance 480 nm, 0.0001% Triton; Potency, µM (doses to about 57.1 µM), without a hit: at the highest dose activity change, negative = inhibition, usual class: inhibitors; 330,000 compounds, 0.52% hits; AID 485341;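 further: potency means the concentration at half of the fitted maximal effect; plate controls were no compound for no effect and no enzyme for full effect; nearly all actives have a fitted effect of over 20% in size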
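AmpC (5.3 nM in the dispensed reagent) in 20 mM phosphate pH 7.0 with 0.01% (detergent screen) or 0.0001% Triton X-100 was preincubated with compounds for 15 min at room temperature. Nitrocefin was then added from an 800 uM solution, and hydrolysis was followed at 480 nm.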
CHX counter: counter-screen hit for Shiga toxin inhibitors, cycloheximide | cell reporter, cycloheximide protein synthesis inhibition counterscreen | max response, % | 300,000 compounds, 12% hits | AID 2314; in the data active means max response mostly above about 13%, no sharp cut-off; inactive means mostly below about 14%; further: read at 38.3 µM for the half of the compounds with a filed dose; 0% is about no effect
Numbers without * were called inactive. The sample as a whole holds a higher share of hits than the screen did. Unless noted, the call rests on the fitted dose curve; in most records, active means well fitted curve in the direction sought with a large enough effect; inconclusive means small, poorly fitted or top-dose-only effect, or another doubt; inactive means no such curve, though single readings can be large; an effect the other way counts as inactive or inconclusive.

For COc1ccc(Cl)cc1C(=O)O/N=C(\N)c1ccccn1 the results were AmpC detergent -13.5%, NS1 function inh -54.3%, Shiga inhibitor 60.1*, AmpC no deterg -5.8% and CHX counter 40.6*.
Screening COc1cc(OC)c(N(C)C(=O)c2c(C)oc3ncn(CC(C)C)c(=O)c23)cc1Cl returned AmpC detergent 9.2%.
Cc1ccc(-c2cc(C(=O)N/N=C/c3ccco3)[nH]n2)cc1 was read as AmpC detergent inconclusive, NS1 function inh -13.4%, Shiga inhibitor 32.6, AmpC no deterg -33.0% and CHX counter 18.8.
`CCCCCCC(=O)N(O)C1CC(=O)N(c2ccc(C)cc2)C1=O` (stereo not drawn) gave AmpC detergent inconclusive, NS1 function inh -35.8%, Shiga inhibitor 9.4, AmpC no deterg -29.0% and CHX counter 12.7.
CCOc1ccc(CCNC(=O)CCc2c(C)nc3c4c(C)cc(C)nc4nn3c2C)cc1 was read as AmpC detergent 3.7%.
For c1ccc(-c2cnc(-c3cccnc3)o2)cc1 the results were AmpC detergent -0.5%, NS1 function inh -62.3%, Shiga inhibitor 59.0, AmpC no deterg 2.9% and CHX counter 49.4*.
For N#CCC(=O)Nc1ccc(C(=O)OCC(=O)NC(=O)Nc2ccc3c(c2)OCCO3)cc1 the results were AmpC no deterg -48.3%.
For CCc1ccc(N(CC(=O)Nc2nc3ccc(C)cc3s2)S(=O)(=O)c2c(C)noc2C)cc1 the results were AmpC detergent -15.0%, NS1 function inh 21.6%, Shiga inhibitor -18.1, AmpC no deterg -39.0% and CHX counter 4.3.
For COc1ccc(NCc2c(O)ccc3ccccc23)cc1 the results were NS1 function inh 2.8%.
Cc1ccc(NC(=O)Nc2ccc(Cl)cn2)cc1 was read as AmpC detergent -13.1%, Shiga inhibitor 43.9*, AmpC no deterg -3.4% and CHX counter 39.4*.
For O=C(CCNC(=O)c1ccco1)NCCN1C(=O)S/C(=C\c2ccc(F)cc2)C1=O the results were AmpC detergent -2.6% and AmpC no deterg -5.2%.
Cn1c(NCc2ccc(Cl)cc2)nc2ccccc21 was read as AmpC detergent -9.6%, Shiga inhibitor 55.6*, AmpC no deterg -32.9% and CHX counter 38.4*.
Screening Cc1cc(C)cc(OCC(=O)O/N=C(\N)c2ccccn2)c1 returned AmpC detergent 0.7%, NS1 function inh -59.2%, Shiga inhibitor 67.7, AmpC no deterg -4.4% and CHX counter 31.4.
`Cc1ccc2c(C)c(C(=O)Nc3nnc(C)s3)oc2c1` gave AmpC detergent -8.7%, NS1 function inh 0.3%, Shiga inhibitor 16.1, AmpC no deterg -14.3% and CHX counter -2.3.
For CCCc1ccc(C(=O)NNc2ccccc2F)cc1 the results were AmpC detergent 9.1%, NS1 function inh -54.9%, Shiga inhibitor 77.3*, AmpC no deterg -26.2% and CHX counter 20.4*.
Screening CCN(CC)C(=O)Cn1cc(C(=O)C(=O)N2CCN(c3ccc(OC)cc3)CC2)c2ccccc21 returned AmpC detergent 1.7%, NS1 function inh -2.2%, Shiga inhibitor -7.5, AmpC no deterg 187.6% and CHX counter -10.4.
`Cc1ccc(S(=O)(=O)N2CCCCC2)cc1NC(=O)c1ccc2ccccc2n1` gave AmpC detergent inconclusive, NS1 function inh 34.4%, Shiga inhibitor 47.4*, AmpC no deterg -31.2% and CHX counter 45.6*.
For CN(C)c1ccc(/C=C/C(=O)c2ccc3c(c2)OCCO3)cc1[N+](=O)[O-] the results were AmpC detergent inconclusive, NS1 function inh 7.6%, Shiga inhibitor active, AmpC no deterg -22.5% and CHX counter 42.7*.
`O=C(c1ccco1)n1c(=S)nc2ccccn21` gave AmpC detergent -5.3%, NS1 function inh -6.2%, Shiga inhibitor 115.3*, AmpC no deterg 2.4% and CHX counter 68.1*.
For O=C(N/N=C/c1cc([N+](=O)[O-])ccc1Cl)c1cnccn1 the results were AmpC detergent 3.9%, NS1 function inh -2.7%, Shiga inhibitor -10.2, AmpC no deterg -0.6% and CHX counter -1.5.
CN1C(=O)C(=Cc2ccc(OCCN(C)c3ccccn3)cc2)C(=O)N(C)C1=O was read as AmpC detergent inconclusive, Shiga inhibitor 37.1, AmpC no deterg -9.8% and CHX counter 21.4*.
For COc1cccc(NC(=S)N/N=C2/CCCCc3ccccc32)c1 the results were AmpC detergent -0.6%, NS1 function inh inconclusive, Shiga inhibitor 55.4*, AmpC no deterg -38.0% and CHX counter 41.6*.
For O=C1/C(=C/c2cccs2)COc2ccccc21 the results were AmpC detergent -6.0%, NS1 function inh -8.8%, Shiga inhibitor 92.5*, AmpC no deterg -12.3% and CHX counter 34.3*.
Screening O=C(Cc1ccccc1)N(Cc1cccnc1)c1nc2c(Cl)cccc2s1 returned AmpC detergent -1.2%.
`CCCn1c(=O)c(C(=O)NNC(=O)c2ccccc2Cl)c(O)c2ccccc21` gave AmpC detergent 3.4%, NS1 function inh -0.4%, Shiga inhibitor -8.7, AmpC no deterg -34.8% and CHX counter 1.4.
Cc1cccc2nc(=S)n(C(=O)c3ccco3)n12 was read as AmpC detergent -3.7%, NS1 function inh 14.4%, Shiga inhibitor 197.5*, AmpC no deterg -14.9% and CHX counter 61.7*.
For CCOC(=O)c1cn(CC)c2c(ccc3ccccc32)c1=O the results were AmpC detergent -8.6%, NS1 function inh -14.2%, Shiga inhibitor 41.8*, AmpC no deterg 12.8% and CHX counter 34.7*.
For Cc1cccc(C(=O)Nc2sc3c(c2C(=O)O)CCC3)c1 the results were AmpC detergent 3.8%, NS1 function inh -56.2%, Shiga inhibitor 103.4*, AmpC no deterg -20.3% and CHX counter 42.4*.
For Cc1cc(C)nc(N/N=C/C2=C(N3CCOCC3)C(=C\c3ccc(Cl)cc3)/CC2)n1 the results were AmpC detergent inconclusive, NS1 function inh 25.2%, Shiga inhibitor 9.9, AmpC no deterg -3.4% and CHX counter -2.6.
For Cc1cccc(NS(=O)(=O)c2nnc(NC(=O)C3CCCCC3)s2)c1 the results were AmpC detergent -11.2%, NS1 function inh 12.8%, Shiga inhibitor -1.7, AmpC no deterg -47.3% and CHX counter -1.0.
`Cc1ccc(OCC(=O)NCC2(N3CCN(C)CC3)CCCCC2)cc1` gave AmpC detergent 16.0%.
Oc1oc(-c2ccccc2)nc1C=Nc1ccccc1 was read as AmpC detergent -5.1%, NS1 function inh -30.1%, Shiga inhibitor 115.1*, AmpC no deterg -23.2% and CHX counter 46.4*.
O=C(/C(=C(\[O-])c1ccccc1)[n+]1ccc2ccccc2c1)c1ccccc1 was read as AmpC detergent -5.7%, NS1 function inh -0.9%, Shiga inhibitor active, AmpC no deterg inconclusive and CHX counter 25.8*.
For CC12CC3CC(C)(C1)CC(C(=O)N1CCN(C(=O)c4ccco4)CC1)(C3)C2 the results were AmpC detergent 3.7%, NS1 function inh -48.0%, Shiga inhibitor -5.2, AmpC no deterg 127.1% and CHX counter -5.7.
`CC12CCC(=O)N1C(C(=O)Nc1cc(S(=O)(=O)N3CCCCCC3)ccc1OCC(F)(F)F)CS2` (stereo not drawn) gave AmpC detergent -8.2%, NS1 function inh 14.6%, Shiga inhibitor -6.2, AmpC no deterg 59.1% and CHX counter -1.5.
